Assay results as given in PubChem BioAssay (NCI).
Compounds without any hit were thinned out: in the full panel of roughly 79,000, 15% have a hit. Calls of active or inactive are those of the source. Cut-off read from the data, not from the text of the source: active = growth inhibition above about 70%; inactive = the rest.

Key:
[1] = NCI Yeast Anticancer Drug Screen. Data for the rad50 strain (AID 155);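 note: 0% = growth of vehicle-only cultures of the same strain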; settings: S. cerevisiae rad50 strain growth inhibition; at 50.0 µM; hits give high values
Procedure, shortened: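 Yeast carrying a defined DNA repair defect were exposed to test compounds, and growth was compared with vehicle-treated controls to give percent inhibition.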

[2] = NCI Yeast Anticancer Drug Screen. Data for the mec2-1 strain (AID 157); settings: S. cerevisiae mec2-1 strain, at 50.0 µM, hits give high values
Procedure, shortened: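 Vehicle-treated cultures served as reference for growth inhibition of compound-exposed mec2-1 yeast.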

[3] = NCI Yeast Anticancer Drug Screen. Data for the sgs1 mgt1 strain (AID 161);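 note: 0% = growth of cultures given vehicle only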; settings: S. cerevisiae sgs1 mgt1 strain, at 50.0 µM, hits give high values
Procedure, shortened: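 Mutant yeast exposed to compound; growth scored against vehicle-only wells.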

[4] = NCI Yeast Anticancer Drug Screen. Data for the cln2 rad14 strain (AID 165);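 note: 0% = growth equal to vehicle treated cultures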; settings: S. cerevisiae cln2 rad14 strain, at 50.0 µM, hits give high values
Procedure, shortened: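 Each compound was tested on cln2 rad14 yeast. Inhibition of growth was calculated against vehicle-exposed controls.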

[5] = NCI Yeast Anticancer Drug Screen. Data for the bub3 strain (AID 167); settings: S. cerevisiae bub3 mutant strain, at 50.0 µM, hits give high values
Procedure, shortened: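 Compounds were applied to a genetically altered yeast strain carrying a cell-cycle control defect. Growth inhibition was scored against vehicle-treated controls.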

[6] = NCI Yeast Anticancer Drug Screen. Data for the mlh1 rad18 strain (AID 175); settings: S. cerevisiae mlh1 rad18 strain growth inhibition; at 50.0 µM; hits give high values
Procedure, shortened: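 Vehicle-treated cultures served as the reference for growth inhibition in a yeast strain carrying DNA damage repair alterations exposed to each compound.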

Measured: growth inhibition

CSc1cc2c(cc1[N+](=O)[O-])C(=O)c1cc(F)ccc1-2
inactive: [1] 8.7% | [2] 18.1% | [3] 4.45% | [4] -5.5% | [5] 3.15% | [6] 5%

Clc1ccc2sc3c(c2c1)CCNC3
inactive: [1] 2.8% | [2] 0.1% | [3] -6.75% | [4] -31.4% | [5] -26% | [6] 13.6%

CC1CCC2C(C)(C)CC3(C)CCC1C23O (stereo not given)
inactive: [1] 29.9% | [2] 45.5% | [4] 30.4% | [5] 61.6%
active: [3] 81% | [6] 83.2%

O=S(=O)(/N=C(Cl)/C(Cl)=N/S(=O)(=O)c1ccccc1)c1ccccc1
inactive: [1] 15.3% | [2] -1.65% | [3] 22.7% | [4] -9.9% | [5] -0.1% | [6] 5.3%

FC(F)(F)C(F)(F)c1nc(C(F)(F)C(F)(F)C(F)(F)c2noc(C(F)(F)C(F)(F)F)n2)no1
inactive: [1] 8.5% | [2] 16.9% | [3] 15% | [4] -31.3% | [5] -3% | [6] -6.3%

COc1ccc2nc(Cl)sc2c1
inactive: [1] 32.4% | [2] -17.6% | [3] 41.4% | [4] 21.4% | [5] 42.1% | [6] 13.6%

OC1CC2CCCC2CC1O (stereo not given)
inactive: [1] -9.45% | [2] -29.7% | [3] -6.95% | [4] 6.35% | [5] -9.65% | [6] -0.75%

CCc1ccc(C(=O)O)cc1S(=O)(=O)Cl
inactive: [1] 7.2% | [2] 13.4% | [3] -12.6% | [4] -9.4% | [5] 2.55% | [6] 1.45%

C[C@]1(CO)CCC[C@@]2(C)C1CC[C@H]1CC3C[C@]12CC[C@]3(C)O (stereo not given in full)
inactive: [1] 47.2% | [2] 8% | [3] 41.2% | [4] 28.4% | [5] 32.6% | [6] 54.3%

COc1ccc(N2C(=O)CCC2=S)cc1
inactive: [1] -5.35% | [2] 8.55% | [3] 6.8% | [4] -4.5% | [5] -7.9% | [6] 15.5%

CCCCC(C(O)c1ccc(C(C)C)cc1)N(CC)CC (stereo not given)
inactive: [1] 56.2% | [2] 34.1% | [3] 53.9% | [4] 9% | [5] 62.2% | [6] 38%

Cc1cc(N/N=C/c2ccnc3ccccc23)c2cc3c(cc2n1)OCO3
inactive: [1] 43.4% | [2] 18% | [3] 23.4% | [4] 27% | [5] 31.7% | [6] 20.9%

CC12CC(=O)C3C(CCC4=CC(=O)CCC43C)C1CC=C2CC(=O)O (stereo not given)
inactive: [1] -4.8% | [2] 1.15% | [3] -23.4% | [4] -3.85% | [5] -5.15% | [6] -11.2%

CSc1ccc(NC(=O)Nc2cccc(F)c2)cc1
inactive: [1] -2.15% | [2] 11.9% | [3] 27.2% | [4] -18.5% | [5] 42.5% | [6] 35.6%

CC(=O)Oc1cccc(OC(C)=O)c1
inactive: [1] 41.8% | [2] 38.9% | [3] 25.2% | [4] 12.1% | [5] 6.8% | [6] 34.9%

O=C(O)CCC1(c2ccccc2)CCCCC1
inactive: [1] 6.1% | [2] 13.9% | [3] 11.6% | [4] 10.2% | [5] 47.7% | [6] -0.9%

O=S(=O)(O)c1cccc2nsnc12
inactive: [1] -0.35% | [2] -2.05% | [3] -3.6% | [4] 13.1% | [5] 9.5% | [6] -1.3%

O=C(O)c1cc(Br)ccc1[N+](=O)[O-]
inactive: [1] -5.8% | [2] -25.4% | [3] 3.95% | [4] 7.05% | [5] -1.95% | [6] -11%

O=C1c2cscc2C(=O)c2c(OCc3ccccc3)ccc(OCc3ccccc3)c21
inactive: [1] 3.7% | [2] 6.65% | [3] -7.45% | [4] -5.3% | [5] 1.95% | [6] 7.4%

CCN(CC)CC#CCCCN(CC)CC
inactive: [1] -29.3% | [2] -30.2% | [3] -27.9% | [4] 1.75% | [5] -44.5% | [6] -7.6%
